Reference: PubChem BioAssay (NCATS)
Results filed as inconclusive are left out. A call without a number means that no potency is given here. Unmarked numbers belong to inactive results. Active and inactive are the calls of the source. Calls come from the whole dose curve; as a rule, active = well fitted curve in the direction sought with a large enough effect; inconclusive = small, poorly fitted or top-dose-only effect, or another doubt; inactive = no such curve, though single readings can be large; an effect the other way counts as inactive or inconclusive.

What was measured:
[1] = test system: MCC-13; assay: qHTS assay to identify novel small-molecules to repurpose for Merkel cell carcinoma treatment (AID 1296009); conditions: MCC and control cell lines, CellTiter-Glo viability, 72 h; series mostly up to 46 µM; note: nearly all actives have a fitted effect of over 60% in size
Outline: (§1)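 After compound transfer in DMSO, plates were kept 72 hr at 37 degree celsius. Luminescent ATP signal from CellTiter-Glo served as viability measure, normalized against DMSO and no-cell controls.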

[2] = test system: MCC-26; assay: as above; conditions: MCC and control cell lines, CellTiter-Glo viability, 72 h; series mostly up to 46 µM
Outline: as §1

[3] = test system: MKL-1; assay: as above; conditions: MCC and control cell lines, CellTiter-Glo viability, 72 h; series mostly up to 46 µM
Outline: as §1

[4] = test system: MKL-2; assay: as above; conditions: MCC and control cell lines, CellTiter-Glo viability, 72 h; series mostly up to 46 µM
Outline: as §1

[5] = test system: NIH3T3; assay: as above; conditions: MCC and control cell lines, CellTiter-Glo viability, 72 h; at 44.8 µM (top of the series)
Outline: as §1

[6] = test system: UISO; assay: as above; conditions: MCC and control cell lines, CellTiter-Glo viability, 72 h; series mostly up to 46 µM
Outline: as §1

[7] = test system: WaGa; assay: as above; conditions: MCC and control cell lines, CellTiter-Glo viability, 72 h; series mostly up to 46 µM
Outline: as §1

[8] = test system: C33A; assay: Primary qHTS to identify gynecologic anti-cancer compounds using libraries of approved drugs and bioactive compounds (AID 1345084); conditions: Gynecologic cancer cell panel viability, ATPlite luminescence, 48 h; series mostly up to 57.5 µM; note: nearly all actives have a fitted effect of over 55% in size
Outline: (§2)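 Five-point cytotoxicity, 48 h drug exposure at 37 C, 5% CO2, on cells seeded 16 h beforehand. ATP content read by ATPlite luminescence.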

[9] = test system: CAOV3; assay: as above; conditions: Gynecologic cancer cell panel viability, ATPlite luminescence, 48 h; series mostly up to 57.5 µM
Outline: as §2

[10] = test system: CASKI; assay: as above; conditions: Gynecologic cancer cell panel viability, ATPlite luminescence, 48 h; series mostly up to 57.5 µM
Outline: as §2
Potency is the fitted concentration of half-maximal effect.

Row | SMILES | Potency [1] | Potency [2] | Potency [3] | Potency [4] | outcome [5] | Potency [6] | Potency [7] | Potency [8] | Potency [9] | Potency [10]
1 | CCC(C(=O)OCCOCCN(CC)CC)c1ccccc1 (stereo unspecified) | inactive | inactive | inactive | inactive | inactive | inactive | inactive | inactive | inactive | inactive
2 | CCOCCn1c(N2CCCN(C)CC2)nc2ccccc21 | inactive | inactive | inactive | inactive | – | inactive | inactive | inactive | inactive | inactive
3 | CCOc1ccc(NC(C)=O)cc1 | inactive | inactive | inactive | inactive | – | inactive | inactive | inactive | inactive | inactive
4 | NCc1ccccc1Sc1ccccc1CO | inactive | inactive | inactive | inactive | inactive | inactive | – | inactive | inactive | inactive
5 | CCN1/C(=C/C=C/c2sc3ccccc3[n+]2CC)Sc2ccccc21 | 3260 nM (active) | 5800 nM (active) | 366 nM (active) | 58 nM (active) | – | 366 nM (active) | 820 nM (active) | 2510 nM (active) | – | –
6 | Cn1c(=O)c2[nH]c(Br)nc2n(C)c1=O | inactive | inactive | inactive | inactive | – | inactive | inactive | inactive | inactive | inactive
7 | N#C/C(=C1\SCC(c2ccccc2Cl)S1)n1ccnc1 (stereo unspecified) | inactive | inactive | inactive | inactive | – | inactive | inactive | inactive | inactive | inactive
8 | CCNC(=O)/C=C/c1cccc(Br)c1 | inactive | inactive | inactive | inactive | – | inactive | inactive | inactive | inactive | inactive
9 | CC(=O)OCC(=O)[C@H]1CC[C@H]2[C@@H]3CCC4=CC(=O)CC[C@]4(C)[C@H]3CC[C@]12C | inactive | inactive | inactive | inactive | – | inactive | inactive | inactive | inactive | inactive
10 | CN1CCC(OC(c2ccccc2)c2ccccc2)CC1 | inactive | inactive | inactive | inactive | inactive | inactive | inactive | inactive | inactive | inactive
11 | CCCc1ncc(C[n+]2ccccc2C)c(N)n1 | inactive | inactive | inactive | inactive | – | inactive | inactive | inactive | inactive | inactive
12 | CC1=C(C(=O)O)N2C(=O)[C@@H](NC(=O)[C@H](N)c3ccccc3)[C@H]2SC1 | inactive | inactive | inactive | inactive | – | inactive | inactive | inactive | inactive | inactive
13 | N[C@H](C(=O)O)[C@@H](O)c1ccc(O)c(O)c1 | inactive | inactive | inactive | inactive | – | inactive | inactive | inactive | inactive | inactive
14 | O=S(=O)(O)c1ccc(O)cc1 | inactive | inactive | inactive | inactive | – | inactive | inactive | inactive | inactive | inactive
15 | C=CCN1CCc2nc(N)sc2CC1 | inactive | inactive | inactive | inactive | – | inactive | inactive | inactive | inactive | inactive
16 | CC(=O)O[C@]1(C(C)=O)CC[C@H]2[C@@H]3C=C(C)C4=CC(=O)CC[C@]4(C)[C@H]3CC[C@@]21C | inactive | inactive | inactive | inactive | – | inactive | inactive | inactive | inactive | inactive
17 | CCCN(CCC)S(=O)(=O)c1ccc(C(=O)O)cc1 | inactive | inactive | inactive | inactive | – | inactive | inactive | inactive | inactive | inactive
18 | COc1ccc(C(=O)c2ccccc2)c(O)c1 | inactive | inactive | inactive | inactive | – | inactive | inactive | inactive | inactive | inactive
19 | OC[C@H]1O[C@@H]2O[C@H]3[C@H](O)[C@@H](O)[C@@H](O[C@H]4[C@H](O)[C@@H](O)[C@@H](O[C@H]5[C@H](O)[C@@H](O)[C@@H](O[C@H]6[C@H](O)[C@@H](O)[C@@H](O[C@H]7[C@H](O)[C@@H](O)[C@@H](O[C@H]8[C@H](O)[C@@H](O)[C@@H](O[C@H]1[C@H](O)[C@H]2O)O[C@@H]8CO)O[C@@H]7CO)O[C@@H]6CO)O[C@@H]5CO)O[C@@H]4CO)O[C@@H]3CO | inactive | inactive | inactive | inactive | – | inactive | inactive | inactive | inactive | inactive
20 | CC(=O)O[C@H]1C[C@@H]2CC[C@@H]3[C@H](CC[C@@]4(C)[C@H]3C[C@H]([N+]3(C)CCCCC3)[C@@H]4OC(C)=O)[C@@]2(C)C[C@@H]1N1CCCCC1 | inactive | inactive | inactive | inactive | – | inactive | inactive | inactive | inactive | inactive
21 | Nc1nc(-c2ccccc2)c(Br)c(=O)[nH]1 | inactive | inactive | inactive | inactive | – | inactive | inactive | inactive | inactive | inactive
22 | NC(=O)c1ccccc1O | inactive | inactive | inactive | inactive | – | inactive | inactive | inactive | inactive | inactive
23 | CCCCCCCCOc1ccc(C(=O)c2ccccc2)c(O)c1 | inactive | inactive | inactive | inactive | – | inactive | inactive | inactive | inactive | inactive
24 | NS(=O)(=O)c1cc2c(cc1Cl)NC(CC1CCCC1)NS2(=O)=O (stereo unspecified) | inactive | inactive | inactive | inactive | – | inactive | inactive | inactive | inactive | inactive
